Results filed as inconclusive are left out. Calls of active or inactive are those of the source. Rule for the calls: active = hit-call score of the fitted dose curve at least 0.9, where 1 is the maximum; inconclusive = response in the unintended direction; inactive = score below 0.9.
Molecular target: human RAR-related Orphan Receptor gamma (RORg), RORC (gene 6097) (UniProt P51449)
Test: ATG_RORg_TRANS: Attagene TRANS-FACTORIAL HepG2 Assay for human RAR-related Orphan Receptor gamma (RORg) (AID 2283011)
Method: ATG_TRANS is a cell-based, multiplexed-readout assay that uses HepG2, a human liver cell line, with measurements taken at 24 hours after chemical dosing in a 24-well plate.ATG_RORg_TRANS is one of 30 assay component(s) measured or calculated from the ATG_TRANS assay. It is designed to make measurements of mRNA induction, a form of inducible reporter, as detected with fluorescence intensity signals by Reverse transcription polymerase chain reaction (RT-PCR) and Capillary electrophoresis technology.Data from the assay component ATG_RORg_TRANS was analyzed into 1 assay endpoint. This assay endpoint, ATG_RORg_TRANS, was analyzed in the positive analysis fitting direction relative to DMSO as the negative control and baseline of activity. Using a type of inducible reporter, measures of mRNA for gain-of-signal activity can be used to understand the reporter gene at the transcription factor-level as they relate to the gene RORC. Furthermore, this assay endpoint can be referred to as a primary readout, because this assay has produced multiple assay endpoints where this one serves a reporter gene function. To generalize the intended target to other relatable targets, this assay endpoint is annotated to the nuclear receptor intended target family, where the subfamily is orphan.
Human liver HepG2 cells are transiently transfected with multiple reporter transcription units (MRTUs) in 6-well plates using FuGene 6 reagent (Roche; 3 ml FuGene/1 mg DNA). The MRTU constructs are regulated by a cis-regulating element (promoter). […] A major difference between the CIS and TRANS system is that in CIS activities of endogenous TFs are measured, whereas the TRANS assay evaluates changes in activities of exogenous, chimeric NR-Gal4 proteins. […] At the end of 24 hour incubation, total RNA was isolated using TriZol reagent (Invitrogen). The isolated RNA is then reverse-transcribed using oligo(dT) primer and Mo-MLV reverse transcriptase (Invitrogen) with DNAse I (Ambion) treatment for 30 min. The one-tenth of the produced cDNA was amplified by PCR using Taq DNA polymerase (Invitrogen) and two reporter sequence-specific primers. The PCR products were fluorescently labeled by primer extension with 6-arboxyfluorescein (6-FAM) 5'-labeled reporter sequence-specific primer (2 min at 95 C, 20 s at 68 C and 10 min at 72 C) and these products were digested with 5U of HpaI (New England Biolabs) for 2h at 37 C. The fragments were purified using Qiaquick PCR columns (Qiagen), analyzed on an ABI 3130xL genetic analyzer (Applied Biosystems) with peak positions identified by using a set of X-rhodamine (ROX)-labeled MapMarker1000 molecular weight standards (BioVentures). The raw capillary electrophoresis data was processed using Attagraph software (Attagene).

Sequence of human RAR-related Orphan Receptor gamma (RORg), RORC (gene 6097) (P51449 whole entry, looked up): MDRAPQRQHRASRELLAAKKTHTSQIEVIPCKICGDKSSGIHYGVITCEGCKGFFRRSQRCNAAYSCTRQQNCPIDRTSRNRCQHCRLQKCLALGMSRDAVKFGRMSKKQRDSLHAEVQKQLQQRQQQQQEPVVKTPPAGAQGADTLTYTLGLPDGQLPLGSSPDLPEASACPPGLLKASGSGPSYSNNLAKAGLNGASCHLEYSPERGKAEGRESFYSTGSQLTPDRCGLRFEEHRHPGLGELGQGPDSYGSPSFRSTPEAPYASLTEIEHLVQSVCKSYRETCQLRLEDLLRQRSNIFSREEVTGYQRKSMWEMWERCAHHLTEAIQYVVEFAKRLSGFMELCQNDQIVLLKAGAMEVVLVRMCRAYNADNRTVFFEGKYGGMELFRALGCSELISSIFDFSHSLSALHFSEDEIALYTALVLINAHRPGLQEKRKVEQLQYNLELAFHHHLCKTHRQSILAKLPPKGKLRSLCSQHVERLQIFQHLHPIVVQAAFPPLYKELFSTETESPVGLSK

outcome, inactive:
CCCCCCCCCC=CCC1CC(=O)OC1=O (stereo not given)
CC(=O)Nc1ccc(O)cc1
O=P(O)(O)CCC(F)(F)C(F)(F)C(F)(F)C(F)(F)C(F)(F)C(F)(F)C(F)(F)C(F)(F)F
C/C=C/C(=O)C1=C(C)CCCC1(C)C
O=S(=O)(O)C(F)(F)C(F)(F)C(F)(F)C(F)(F)C(F)(F)C(F)(F)C(F)(F)C(F)(F)C(F)(F)C(F)(F)F
O=c1cc(-c2ccccc2)oc2ccc3ccccc3c12
CN(C)c1ccc(C(=C2C=CC(=[N+](C)C)C=C2)c2ccccc2)cc1
CCCCCc1ccc(O)cc1
Brc1cc(Br)c(Oc2c(Br)cc(Br)c(Br)c2Br)cc1Br
Oc1cccc2c(O)cccc12
CCO[Si](CCC1CCC2OC2C1)(OCC)OCC (stereo not given)
C=CC(=O)OCCN(CC)CC
FC(OC(F)(F)C(F)(F)C(F)(F)F)C(F)(F)F (stereo not given)
Oc1c(Cl)cc(Cl)cc1Sc1cc(Cl)cc(Cl)c1O
NCCN
CCOCCOCC
NC(=NCCCCCCN=C(N)/N=C(\N)Nc1ccc(Cl)cc1)/N=C(\N)Nc1ccc(Cl)cc1
OCC(F)(F)C(F)(F)C(F)(F)C(F)(F)C(F)(F)C(F)(F)C(F)(F)C(F)(F)C(F)(F)C(F)(F)C(F)(F)F
CCCCCCCCC(C)=O
COC(=O)CC(C(C)=O)C(=O)OC (stereo not given)
Nc1ccn([C@@H]2O[C@H](CO)[C@@H](O)C2O)c(=O)n1 (stereo not given in full)
NS(=O)(=O)O
FC(F)=C(F)C(F)(F)C(F)(F)C(F)(F)C(F)F
CCC(C)c1ccccc1O (stereo not given)
Cc1ccc(C)c(S(=O)(=O)O)c1
Cc1ccc2ccc3ccc(C)cc3c2c1
O=C(O)CCC(F)(F)C(F)(F)C(F)(F)C(F)(F)C(F)(F)C(F)(F)F
C=CC(=C)CC/C=C(\C)CCC=C(C)C
CCC(C)c1nccnc1OC (stereo not given)
CC1CCC(CO)CC1 (stereo not given)
C=CC(C)(CCC=C(C)C)OC(C)=O (stereo not given)
CCCCCCC(C)(C)C(=O)O
CCCCCCCCCCCCCCC
O=P(O)(O)CCC(F)(F)C(F)(F)C(F)(F)C(F)(F)C(F)(F)C(F)(F)F
COCC1CCC(CO)CC1 (stereo not given)
O=C(O)CN(CCCN(CC(=O)O)CC(=O)O)CC(=O)O
c1cnc2c(c1)ccc1cccnc12
CC(C)(c1ccc(Oc2ccc(N)cc2)cc1)c1ccc(Oc2ccc(N)cc2)cc1
CC1CNCC(C)O1 (stereo not given)
CCN(CC)CC

Reference: PubChem BioAssay (EPA / NIEHS)
